Screening results: PubChem BioAssay, Pan Lab, Icahn School of Medicine at Mount Sinai
This excerpt belongs to a sample that is enriched for hits.
ROC1-CUL1 inh – inhibitors of human ROC1-CUL1 ubiquitin ligase activity; E3 ubiquitin-protein ligase RBX1 (Homo sapiens) + Cullin-1 (Homo sapiens), P62877+Q13616; in vitro K48 di-Ub FRET, acceptor:donor ratio, 45 min; inhibition, % at 10 µM; 140,000 compounds, 0.6% hits; AID 1347404, 2020; in the data active = inhibition above about 25%
Of the large screens only hits and unclear results are named; the others gave an inactive call.

CN1CCCC(CN(CCc2ccccc2)C(=O)Cn2cncn2)C1 (stereo unspecified)	none
O=C1OCCN1/N=C\c1ccnc2ccccc12	none
N#CCNC(=O)c1nn2c(C(F)(F)F)cc(-c3cccs3)nc2c1Br	none
CCC(C)NC(=O)c1c2nc3ccccc3nc2n2c1[nH]c(=O)c1ccccc12 (stereo unspecified)	ROC1-CUL1 inh 53
CN(C)c1ccc(/C=C2\N=C(c3ccccc3)N(NC(=O)c3ccccc3Br)C2=O)cc1	ROC1-CUL1 inh 40
COC(=O)c1cccc(-c2ccc(/C=C3/C(=O)NN(c4ccc(C)c(C)c4)C3=O)o2)c1	none
CCOC(=O)c1ccc(NC(=O)CCCCCN2C(=O)/C(=C\c3ccc(Cl)cc3)SC2=S)cc1	none
COc1cccc(C2Sc3ccccc3N=C3c4ccccc4C(=O)C32)c1 (stereo unspecified)	none
O=C(N/N=C/c1cc(Cl)cc(Cl)c1O)c1ccc(Br)cc1	none
CCc1ccc(N2C(=O)/C(=C/c3cccn3-c3ccccc3)C(=O)NC2=S)cc1	none
N#CC1=c2s/c(=C/c3cccc(C(F)(F)F)c3)c(=O)n2C(=N)C(C#N)C1c1cccc(C(F)(F)F)c1 (stereo unspecified)	none
CCc1ccccc1NS(=O)(=O)Cc1cccc(C)c1	none
Cc1cc(Br)ccc1NC(=O)CSc1nnc(COc2ccccc2)n1C	none
CCOC(=O)C1=C(C)N=c2s/c(=C\c3cc(Br)c(O)c(OC)c3)c(=O)n2C1c1ccc2c(c1)OCO2 (stereo unspecified)	ROC1-CUL1 inh 53
Cc1ccc(NC(=O)/C=C/c2ccc(C)o2)c(C)c1	none
CC(=O)N(C1=C(N2CCOCC2)C(=O)c2ccccc2C1=O)c1ccc(Br)cc1	none
COC(=O)C1=NN(c2ccccc2)C2(S1)S/C(=C/c1ccc(Br)cc1)C(=O)N2c1ccccc1 (stereo unspecified)	none
Cc1ccc(C(=O)c2coc3ccc(Br)cc3c2=O)cc1	none
COC(=O)c1ccc(/C=C2\SC(=S)N(CCCCCC(=O)O)C2=O)cc1	ROC1-CUL1 inh 81
N#Cc1c(-c2cn(-c3ccccc3)nc2-c2ccccc2)cc(-c2ccccc2)nc1OCC(=O)c1ccc(-c2ccccc2)cc1	none
O=C(O)c1ccc(N2N=C(c3ccccc3)/C(=C/c3ccco3)C2=O)cc1	ROC1-CUL1 inh 33
CCC(C)c1cc(Cc2cc(C(C)CC)cc(C(=O)O)c2O)c(O)c(C(=O)O)c1 (stereo unspecified)	ROC1-CUL1 inh 80
CCN1C(=O)/C(=C\c2ccc(N(CC)CC)o2)C(=O)N(c2ccc(Cl)cc2)C1=S	none
Brc1ccc(-c2cn3ccncc3n2)cc1	ROC1-CUL1 inh 29
Nc1nc(-c2ccccc2)c(N=Nc2c(Br)cc(Br)cc2Br)s1	none
CC1=NC(=S)C(C#N)=C(C(F)(F)F)C1	none
C=CCn1c(SCC(=O)NCc2ccccc2)nnc1C(NC(=O)c1ccccc1)C(C)C (stereo unspecified)	none
CCCOC(=O)c1cc(-c2ccc(/C=C3/C(=O)NN(c4ccc(CC)cc4)C3=O)o2)ccc1Cl	none
CC1(C)Oc2ccccc2C(=O)C1Br (stereo unspecified)	none
CC(C)OC(=O)NC1c2ccccc2CSc2ccccc21 (stereo unspecified)	none
Cc1cc(C)c(NC(=O)c2cc(C)on2)c(C)c1	none
CCOc1ccc(NC(=S)NCCCO)cc1	none
O=C(NCc1ccon1)Nc1nnc(CCN2CCOCC2)s1	none
CCOc1cc(/C=C2\SC(=Nc3cccc(C(=O)O)c3)NC2=O)c(Br)cc1OCC(=O)Nc1ccc(C)cc1	ROC1-CUL1 inh 97
COc1ccc(/C=N/Nc2nc3c(s2)CCCC3)cc1	ROC1-CUL1 inh 55
O=C(OCCOc1ccccc1)C(C(F)(F)F)C(F)(F)F	ROC1-CUL1 inh 85
CC(SC1=NC(=O)CC(=N)N1CCc1ccccc1)C(=O)Nc1cccc(Cl)c1 (stereo unspecified)	none
Cc1cccc(COc2ccccc2/C=C2\C(=O)NN(c3ccccc3)C2=O)c1	none
O=C1C=CC2(C=C1)OC(=O)c1ccccc1O2	ROC1-CUL1 inh 29
O=C1NC(=S)N=C1Cc1ccc(-c2cc(C(=O)O)ccc2Cl)o1	none
O=C(Nc1sc2c(c1C(=O)NCC1CCCO1)CCCC2)c1ccc(Br)cc1 (stereo unspecified)	none
Cc1ccc(N=c2ssc3c2-c2ccc(C)cc2NC3(C)C)c(O)c1	none
Cc1ccc(C(=O)OCCn2c(/C=C(/OC(=O)c3ccc(C)cc3)c3ccc(C)cc3)nc3ccccc32)cc1	none
O=C(CSc1n[nH]c(-c2ccc(Br)cc2)n1)c1ccc([N+](=O)[O-])cc1	none
c1ccc2c(c1)c1ccccc1c1n[nH]nc21	none
COc1cc(/C=C2\SC(=O)N(c3ccc(Cl)cc3)C2=O)cc(Cl)c1O	ROC1-CUL1 inh 63
Cn1cccc1/C=C1/C(=O)ON=C1c1ccccc1	none
O=C(Nc1cccc(Cl)c1)Nc1ccccc1C(=O)O	none
COCCN1CCC(CN(Cc2ccncc2)Cc2csc(C(C)=O)c2)CC1	none
CN1C(=O)C(=NC2CCCCC2)C2c3ccccc3C(=O)c3cccc1c32 (stereo unspecified)	none
Cc1ccccc1N=C/C=C1\N(C)c2ccccc2C1(C)C	none
Cc1ccc(NC(=O)CC2C=CS(=O)(=O)C2)cc1C (stereo unspecified)	none
